Source: PubChem BioAssay (Tox21)
“And” between values parts separate entries of the source, which are not always exact repeats. Identical values can stand only once. Results filed as inconclusive are left out. Where a call stands in place of a potency, no number is given. Values without a mark were called inactive. The source made the active and inactive calls. Calls come from the whole dose curve; as a rule, active = well fitted curve in the direction sought with a large enough effect in the repeat runs; inconclusive = weak or mixed curves; inactive = no such curve, though single readings can be large; an effect the other way counts as inactive or inconclusive.

Columns and labels:
[1] = A CellTox Green Cytotoxicity Assay to monitor cytotoxicity in HEK293 cells - 40 hour (AID 1224871); note: nearly all actives have a fitted effect of over 45% in size; note: potency is the fitted concentration of half-maximal effect
Outline: (§1)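 Tox21 screen in HEK293: membrane-impermeant cyanine dye fluoresces on binding dead-cell DNA; compound pinned 5 h post-seeding, plates held at 37 C, signal read repeatedly through 40 h.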

[2] = qHTS RealTime-Glo MT Cell Viability Assay in HEK293 cells - 16 hour (AID 1224872); note: nearly all actives have a fitted effect of over 50% in size; note: potency is the fitted concentration of half-maximal effect
Outline: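 HEK293 cells seeded with NanoLuc/prosubstrate reagent, rested 5 h at 37 C, then dosed and kept at 37 C up to 40 h. Nonlytic real-time luminescence from viable cells read at 0, 8, 16, 24, 32 and 40 h.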

[3] = qHTS RealTime-Glo MT Cell Viability Assay in HepG2 cells - 8 hour (AID 1224873); note: nearly all actives have a fitted effect of over 55% in size
Outline: (§2)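 HepG2 cells mixed with RealTime-Glo MT reagents (NanoLuc plus cell-permeant prosubstrate) were seeded at 600 cells/well, incubated 5 h at 37 C/5% CO2, then pinned with compounds in DMSO; nonlytic luminescence tracked viability during 40 h treatment.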

[4] = qHTS RealTime-Glo MT Cell Viability Assay in HEK293 cells - 40 hour (AID 1224874); details: RealTime-Glo luminescence; max response: stronger effect = lower value; note: nearly all actives have a fitted effect of over 50% in size; note: potency is the fitted concentration of half-maximal effect
Outline: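 HEK293 + NanoLuc + prosubstrate, 600 cells/well; 5 h, 37 C/5% CO2; compound 23 nL in DMSO by pintool; 37 C; luminescence read at 0, 8, 16, 24, 32 and 40 h time points.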

[5] = A CellTox Green Cytotoxicity Assay to monitor cytotoxicity in HEK293 cells - 24 hour (AID 1224875); note: nearly all actives have a fitted effect of over 45% in size; note: potency is the fitted concentration of half-maximal effect
Outline: as §1

[6] = A CellTox Green Cytotoxicity Assay to monitor cytotoxicity in HepG2 cells - 16 hour (AID 1224876); note: nearly all actives have a fitted effect of over 45% in size; note: potency is the fitted concentration of half-maximal effect
Outline: (§3)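 Measurements at 0, 8, 16, 24, 32 and 40 h of treatment captured CellTox Green fluorescence in HepG2 cells that had been co-plated with reagent and preincubated 5 h at 37 C/5% CO2.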

[7] = qHTS RealTime-Glo MT Cell Viability Assay in HepG2 cells - 32 hour (AID 1224877); note: nearly all actives have a fitted effect of over 55% in size; note: potency is the fitted concentration of half-maximal effect
Outline: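 HepG2 cells (600/well) were dispensed with RealTime-Glo reagents, incubated 5 h at 37 °C, then treated with compounds in DMSO for up to 40 h. Nonlytic NanoLuc luminescence reflecting viable cells was read at each stated time point.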

[8] = A CellTox Green Cytotoxicity Assay to monitor cytotoxicity in HepG2 cells - 24 hour (AID 1224878); note: nearly all actives have a fitted effect of over 45% in size; note: potency is the fitted concentration of half-maximal effect
Outline: as §3

[9] = A CellTox Green Cytotoxicity Assay to monitor cytotoxicity in HepG2 cells - 40 hour (AID 1224879); note: nearly all actives have a fitted effect of over 40% in size; note: potency is the fitted concentration of half-maximal effect
Outline: as §3

[10] = qHTS RealTime-Glo MT Cell Viability Assay in HepG2 cells - 40 hour (AID 1224870); note: nearly all actives have a fitted effect of over 50% in size
Outline: as §2

SMILES	Potency [1]	Potency [2]	Potency [3]	max response [4]	Potency [5]	Potency [6]	Potency [7]	Potency [8]	Potency [9]	Potency [10]	Potency [4]
CC(Cl)Cl	inactive	inactive	inactive	3.34%	inactive	inactive	inactive	inactive	inactive	–	–
S=C=NCc1ccccc1	–	24.8 µM (active)	inactive	–	–	inactive	–	inactive	–	inactive	44.1 µM (active)
C[C@@H]1CC[C@H]2[C@@H](C)C(=O)O[C@@H]3O[C@@]4(C)CC[C@@H]1[C@]32OO4	inactive	inactive	inactive	-5.45%	inactive	inactive	inactive	inactive	inactive	–	–
O=C(O)c1ccccc1C(=O)Nc1cccc2ccccc12	inactive	inactive	inactive	18.5%	inactive	inactive	inactive	inactive	inactive	–	–
CC1CC(CC2CCC(N)C(C)C2)CCC1N (stereo not given)	–	–	inactive	–	62.7 µM (active)	inactive	inactive	inactive	inactive	inactive	55.8 µM (active)
Clc1cc(C(Cl)(Cl)Cl)cnc1Cl	–	–	inactive	–	–	inactive	inactive	–	34.7 µM (active)	inactive	–
Clc1cccc2ccccc12	–	inactive	inactive	-5.43%	–	inactive	inactive	inactive	inactive	inactive	–
CCOP(=O)(OCC)SCCSCC	inactive	inactive	inactive	0.908% and 6.69%	inactive	inactive	inactive	inactive	inactive	–	–
O=C1NCN(c2ccccc2)C12CCN(CCCOc1ccc(F)cc1)CC2	–	–	inactive	–	inactive	inactive	inactive	–	–	inactive	–
COP(=S)(OC)Oc1ccc([N+](=O)[O-])cc1Cl	–	–	inactive	-20.6%	inactive	inactive	inactive	inactive	inactive	inactive	–
Oc1ccc(Cl)c(Cl)c1Cl	–	–	inactive	–	–	inactive	inactive	–	–	inactive	–
ClCCCCBr	inactive	inactive	inactive	-9.07%	inactive	inactive	inactive	inactive	inactive	–	–
COc1ccc(-c2ccccc2)cc1NNC(=O)OC(C)C	–	–	–	–	–	inactive	inactive	inactive	inactive	inactive	51 µM (active)
COP(=O)(OC)O/C(=C/Cl)c1cc(Cl)c(Cl)cc1Cl	–	–	inactive	–	inactive	inactive	inactive	inactive	36.6 µM (active)	inactive	–
BrCCCCBr	inactive	inactive	inactive	17.9%	inactive	inactive	inactive	inactive	inactive	–	–
N#C/C(N)=C(/N)C#N	inactive	inactive	inactive	0.894%	inactive	inactive	inactive	inactive	inactive	–	–
CNC(C)Cc1ccccc1OC (stereo not given)	–	inactive	inactive	1.99%	inactive	–	inactive	inactive	inactive	inactive	–
N#CCC#N	–	–	inactive	-1.97%	inactive	inactive	inactive	inactive	–	inactive	–
N#Cc1cc(I)c(O)c(I)c1	–	–	inactive	–	inactive	inactive	inactive	inactive	inactive	inactive	–

SMILES	Potency [1]	Potency [2]	Potency [3]	max response [4]	Potency [5]	Potency [6]	Potency [7]	Potency [8]	Potency [9]	Potency [10]	Potency [4]
CCCCN=C=O	inactive	inactive	inactive	2.49%	inactive	inactive	inactive	inactive	inactive	–	–
NC(=O)CI	–	inactive	–	1.19%	–	–	9.86 µM (active)	–	–	–	–
O=C(O)COc1ccc(Cl)cc1	–	inactive	inactive	0.692%	inactive	inactive	inactive	inactive	inactive	–	–
CC(C)(C)C(O)C(Oc1ccc(Cl)cc1)n1cncn1 (stereo not given)	–	–	inactive	–	inactive	–	inactive	43.6 µM (active)	43.6 µM (active)	–	11 µM (active)
NCCCNCCCN	62.6 µM (active)	inactive	inactive	-7.03%	–	inactive	inactive	inactive	inactive	–	–
CC(=O)NC1CCSC1=O (stereo not given)	–	inactive	inactive	-1.76%	inactive	inactive	inactive	inactive	inactive	–	–
CC(O)(CS(=O)(=O)c1ccc(F)cc1)C(=O)Nc1ccc(C#N)c(C(F)(F)F)c1 (stereo not given)	inactive	–	–	–	inactive	inactive	–	inactive	inactive	–	–
O=C(N[C@H](c1ccccc1)[C@@H]1CN2CCC1CC2)c1c(Cl)ccc(C(F)(F)F)c1Cl	78.8 µM (active)	78.8 µM (active)	inactive	–	–	inactive	–	–	70.2 µM (active)	–	70.2 µM (active)
BrCC(Br)C1CCC(Br)C(Br)C1 (stereo not given)	inactive	–	inactive	-20.5%	inactive	inactive	inactive	inactive	inactive	–	–
Sc1ccccc1Cl	inactive	inactive	inactive	-1.55%	inactive	–	inactive	–	inactive	–	–
O=C(O)C(F)(F)C(F)(F)C(F)(F)C(F)(F)C(F)(F)C(F)(F)C(F)(F)C(F)(F)C(F)(F)C(F)(F)F	inactive	inactive	–	13.9%	inactive	–	–	–	–	–	–
CCCCN(N=O)C(=N)N[N+](=O)[O-]	inactive	inactive	inactive	–	inactive	inactive	inactive	inactive	inactive	–	–
CN1[C@@H]2CC[C@H]1CC(OC(=O)c1cc(Cl)cc(Cl)c1)C2 (stereo not given in full)	–	inactive	inactive	–	inactive	21.3 µM (active)	–	23.9 µM (active)	23.9 µM (active)	–	–
CC(=O)c1cc2c(cc1C)C(C)(C)C(C)CC2(C)C (stereo not given)	19.5 µM (active)	–	inactive	-12.1%	19.5 µM (active)	38.9 µM (active)	inactive	38.9 µM (active)	38.9 µM (active)	–	–
Brc1ccc(Oc2ccccc2)cc1	–	inactive	inactive	1.37% and 1.64%	–	inactive	inactive	inactive	inactive	–	–
O=C1C(Cl)C(CCl)CN1c1cccc(C(F)(F)F)c1 (stereo not given)	inactive	24.5 µM (active)	inactive	–	inactive	inactive	inactive	inactive	inactive	–	24.5 µM (active)
ClP(Cl)(Cl)(Cl)Cl	–	–	–	–	inactive	inactive	–	–	–	–	–
ClCC(Br)CBr (stereo not given)	inactive	inactive	inactive	14.6%	inactive	inactive	inactive	inactive	inactive	–	–
CS/C(C)=N/OC(=O)N(C)SN(C)C(=O)O/N=C(\C)SC	49 µM (active)	38.9 µM (active)	–	–	–	–	–	54.9 µM (active)	54.9 µM (active)	–	43.6 µM (active)

SMILES	Potency [1]	Potency [2]	Potency [3]	max response [4]	Potency [5]	Potency [6]	Potency [7]	Potency [8]	Potency [9]	Potency [10]	Potency [4]
CC(C)(C)c1cc([N+](=O)[O-])cc([N+](=O)[O-])c1O	–	–	inactive	–	inactive	inactive	–	inactive	–	–	–
C=CC[C@]1(O)CC[C@H]2[C@@H]3CCC4=CC(=O)CCC4=C3C=C[C@@]21C	–	19 µM (active)	–	–	inactive	inactive	–	inactive	inactive	–	19 µM (active)
CCc1ccc(C(=O)NN(C(=O)c2cc(C)cc(C)c2)C(C)(C)C)cc1	–	inactive	inactive	-11.5%	inactive	inactive	inactive	inactive	inactive	–	–
O=NN1CCNCC1	inactive	inactive	inactive	9.64%	inactive	inactive	inactive	inactive	inactive	–	–
O=C1C(=O)c2cccc3cccc1c23	inactive	–	–	–	inactive	inactive	–	inactive	inactive	–	–
CCOP(O)OCC	–	inactive	inactive	0.744%	inactive	inactive	inactive	inactive	inactive	–	–
CCC(COC(=O)c1cc(OC)c(OC)c(OC)c1)(c1ccccc1)N(C)C (stereo not given)	–	26.8 µM (active)	inactive	–	inactive	inactive	inactive	inactive	inactive	–	–
CC(C)N(C(=O)COc1nnc(C(F)(F)F)s1)c1ccc(F)cc1	inactive	34.7 µM (active)	–	–	inactive	inactive	–	inactive	inactive	–	–
C=CCC1([C@H](C)CCC)C(=O)NC(=O)NC1=O	–	inactive	inactive	-11.9%	inactive	inactive	inactive	inactive	inactive	–	–
C=CC(=O)NCNC(=O)C=C	inactive	inactive	inactive	–	inactive	inactive	inactive	inactive	–	–	–
O=[N+]([O-])C(Br)(CO)CO	–	–	–	–	inactive	–	–	–	–	–	–
CCCCC(O)(Cn1cncn1)c1ccc(Cl)cc1Cl (stereo not given)	54.9 µM (active)	43.6 µM (active)	–	–	–	–	–	43.6 µM (active)	48.9 µM (active)	–	43.6 µM (active)
O=[Se]=O	24.4 µM (active)	inactive	inactive	–	inactive	inactive	–	inactive	19.4 µM (active)	–	17.3 µM (active)
C=CCCl	–	inactive	inactive	-3.44%	inactive	inactive	inactive	inactive	inactive	–	–
O=C(C(Cl)(Cl)Cl)C(Cl)(Cl)Cl	–	inactive	inactive	-7.45%	inactive	inactive	inactive	inactive	inactive	–	–
CCCCCCCCCC(=O)O[C@H]1CC[C@H]2[C@@H]3CCC4=CC(=O)CC[C@@H]4[C@H]3CC[C@]12C	inactive	inactive	inactive	3.16%	inactive	inactive	inactive	inactive	inactive	–	–
Cl/C=C\C[N+]12CN3CN(CN(C3)C1)C2	inactive	–	inactive	–	inactive	inactive	inactive	inactive	inactive	–	–
COC(N)=O	inactive	inactive	inactive	–	inactive	inactive	inactive	inactive	inactive	–	–
